Data on one sequence can be found in paper PMC7862700, “An all-to-all approach to the identification of sequence-specific readers for epigenetic DNA modifications on cytosine”.

Test in all cases: DAPPL (digital affinity profiling via proximity ligation, sequencing); 10 mM Tris-HCl pH 7.5, 50 mM NaCl, 1 mM DTT, 4% glycerol, room temperature, 30 min; GST-TFs on glutathione beads, 16-mer random dsDNA library, 0.1% formaldehyde crosslink after washing; high values mean tight binding
One test addresses T1, FEV (Homo sapiens, UniProt Q99581 1-238).
T1 sequence: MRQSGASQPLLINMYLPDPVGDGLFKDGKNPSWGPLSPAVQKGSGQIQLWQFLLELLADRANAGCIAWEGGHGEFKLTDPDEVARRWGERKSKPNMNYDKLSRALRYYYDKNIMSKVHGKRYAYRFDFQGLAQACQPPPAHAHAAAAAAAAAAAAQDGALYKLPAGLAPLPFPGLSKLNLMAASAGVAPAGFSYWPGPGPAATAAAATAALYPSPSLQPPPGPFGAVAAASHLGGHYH
The note with it: protein: recombinant; tags: N-terminal GST; dsDNA, one strand shown. In short, it runs like this: (§1)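 Human transcription factors fused to GST were expressed in yeast, captured on glutathione beads, given DNA barcodes and pooled with a GST-only negative control. Pools were incubated with 200 nmole of a 16-mer random double-stranded DNA library in Tris/NaCl/DTT/glycerol buffer at room temperature for 30 min. They were then washed, crosslinked with 0.1% formaldehyde, proximity-ligated (BsaI/T4 ligase, 1 h, 37 °C), PCR-amplified and sequenced on an Illumina NextSeq500. Binding signal is each 6-mer's read frequency for a factor divided by its frequency for the GST control.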

The next test deals with ETV5 (Homo sapiens, UniProt P41161 1-510). Conditions: protein: recombinant; tags: N-terminal GST; dsDNA, one strand shown. In short, it runs like this:
as §1

The target in another test is HSF1 (Homo sapiens, UniProt Q00613 1-529). The note with it: protein: recombinant; tags: N-terminal GST; chain copies: 3; dsDNA, one strand shown. In a few lines: as §1
The target of a further test is T2, SPIC (Homo sapiens, UniProt Q8N5J4 1-248).
T2 sequence: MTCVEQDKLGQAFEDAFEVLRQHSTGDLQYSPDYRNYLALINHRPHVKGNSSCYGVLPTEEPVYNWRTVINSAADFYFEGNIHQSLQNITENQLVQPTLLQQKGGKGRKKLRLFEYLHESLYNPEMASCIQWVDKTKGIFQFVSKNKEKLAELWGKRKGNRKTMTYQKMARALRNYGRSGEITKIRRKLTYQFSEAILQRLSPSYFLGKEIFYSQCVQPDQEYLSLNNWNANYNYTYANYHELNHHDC
The note with it: protein: recombinant; tags: N-terminal GST; dsDNA, one strand shown. In short, it runs like this: as §1

For the next test, the target named is ELF4 (Homo sapiens, UniProt Q99607 1-663). The note with it: protein: recombinant; tags: N-terminal GST; dsDNA, one strand shown. In short, it runs like this: as §1
The target in another test is T3, ELK4 (Homo sapiens, UniProt P28324-2 1-405).
T3 sequence: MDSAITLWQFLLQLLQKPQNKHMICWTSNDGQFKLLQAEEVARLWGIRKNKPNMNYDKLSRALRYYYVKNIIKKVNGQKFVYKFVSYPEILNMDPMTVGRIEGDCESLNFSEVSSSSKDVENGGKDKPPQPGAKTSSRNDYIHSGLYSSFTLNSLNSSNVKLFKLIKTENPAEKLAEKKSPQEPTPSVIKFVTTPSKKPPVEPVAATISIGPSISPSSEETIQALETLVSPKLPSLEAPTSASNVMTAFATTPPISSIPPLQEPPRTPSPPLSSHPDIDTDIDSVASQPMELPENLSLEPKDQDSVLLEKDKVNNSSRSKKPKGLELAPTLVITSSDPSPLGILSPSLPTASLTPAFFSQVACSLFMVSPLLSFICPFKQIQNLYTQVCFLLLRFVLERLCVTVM
Conditions: protein: recombinant; tags: N-terminal GST; dsDNA, one strand shown. In short, it runs like this:
as §1

In another test the target is T4, ETV2 (Homo sapiens, UniProt O00321 1-342).
T4 sequence: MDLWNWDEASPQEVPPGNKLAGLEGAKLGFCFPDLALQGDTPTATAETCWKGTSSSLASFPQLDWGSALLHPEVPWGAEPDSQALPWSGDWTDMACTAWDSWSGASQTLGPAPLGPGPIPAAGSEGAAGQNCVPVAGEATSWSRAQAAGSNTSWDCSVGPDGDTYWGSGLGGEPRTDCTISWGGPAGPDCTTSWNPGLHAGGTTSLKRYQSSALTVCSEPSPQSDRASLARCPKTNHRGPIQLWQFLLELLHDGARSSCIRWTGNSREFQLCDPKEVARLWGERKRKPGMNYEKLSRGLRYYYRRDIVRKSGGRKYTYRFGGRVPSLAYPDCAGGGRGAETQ
The note with it: protein: recombinant; tags: N-terminal GST; dsDNA, one strand shown. In a few lines:
as §1

The target of a further test is T5, ELF3 (Homo sapiens, UniProt P78545 1-371).
T5 sequence: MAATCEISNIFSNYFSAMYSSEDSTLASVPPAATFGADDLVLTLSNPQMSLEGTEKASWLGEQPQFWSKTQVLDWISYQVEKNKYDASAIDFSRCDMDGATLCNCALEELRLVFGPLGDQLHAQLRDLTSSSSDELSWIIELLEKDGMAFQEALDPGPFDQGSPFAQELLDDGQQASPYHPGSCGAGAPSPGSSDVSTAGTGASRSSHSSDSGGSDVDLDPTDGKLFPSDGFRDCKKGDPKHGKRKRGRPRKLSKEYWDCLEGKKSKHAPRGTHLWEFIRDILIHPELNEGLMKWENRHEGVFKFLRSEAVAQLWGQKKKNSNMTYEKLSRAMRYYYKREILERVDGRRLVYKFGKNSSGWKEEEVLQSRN
The note with it: protein: recombinant; tags: N-terminal GST; dsDNA, one strand shown. In short, it runs like this: as §1

In another test the target is CRX (Homo sapiens, UniProt O43186 1-299). The note with it: protein: recombinant; tags: N-terminal GST; dsDNA, one strand shown. In short, it runs like this: as §1
The target in the next test is ETV1 (Homo sapiens, UniProt P50549 1-477). The note with it: protein: recombinant; tags: N-terminal GST; dsDNA, one strand shown. In short, it runs like this: as §1
Another test addresses T6, ERF (Homo sapiens, UniProt P50548 1-548).
T6 sequence: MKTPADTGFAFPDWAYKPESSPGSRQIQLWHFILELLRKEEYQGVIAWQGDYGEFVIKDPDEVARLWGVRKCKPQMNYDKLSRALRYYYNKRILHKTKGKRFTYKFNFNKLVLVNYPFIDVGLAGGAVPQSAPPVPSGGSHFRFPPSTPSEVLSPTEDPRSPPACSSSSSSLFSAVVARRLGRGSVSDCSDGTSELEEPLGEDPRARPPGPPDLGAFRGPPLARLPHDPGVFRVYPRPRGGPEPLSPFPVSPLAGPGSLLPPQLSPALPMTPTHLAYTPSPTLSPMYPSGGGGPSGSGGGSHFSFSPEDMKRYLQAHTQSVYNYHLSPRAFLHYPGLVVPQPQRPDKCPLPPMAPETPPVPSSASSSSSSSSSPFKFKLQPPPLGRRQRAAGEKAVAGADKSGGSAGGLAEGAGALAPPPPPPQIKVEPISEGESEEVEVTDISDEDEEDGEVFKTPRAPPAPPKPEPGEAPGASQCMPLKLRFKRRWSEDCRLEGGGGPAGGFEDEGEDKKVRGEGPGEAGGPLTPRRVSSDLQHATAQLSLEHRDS
The note with it: protein: recombinant; tags: N-terminal GST; dsDNA, one strand shown. In a few lines: as §1

A further test deals with T7, ETV3L (Homo sapiens, UniProt Q6ZN32 1-361).
T7 sequence: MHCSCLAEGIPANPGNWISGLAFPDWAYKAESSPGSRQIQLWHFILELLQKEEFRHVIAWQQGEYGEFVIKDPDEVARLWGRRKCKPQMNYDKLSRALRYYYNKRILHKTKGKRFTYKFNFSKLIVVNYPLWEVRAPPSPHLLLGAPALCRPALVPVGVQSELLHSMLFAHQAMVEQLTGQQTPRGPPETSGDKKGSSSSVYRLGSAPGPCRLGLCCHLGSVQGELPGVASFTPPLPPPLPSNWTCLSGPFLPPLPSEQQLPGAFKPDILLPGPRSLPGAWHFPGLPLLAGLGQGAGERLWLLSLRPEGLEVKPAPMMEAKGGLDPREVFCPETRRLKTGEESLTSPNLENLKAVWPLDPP
The note with it: protein: recombinant; tags: N-terminal GST; dsDNA, one strand shown. In short, it runs like this:
as §1

In a further test the target is T8, ETS2 (Homo sapiens, UniProt P15036 1-469).
T8 sequence: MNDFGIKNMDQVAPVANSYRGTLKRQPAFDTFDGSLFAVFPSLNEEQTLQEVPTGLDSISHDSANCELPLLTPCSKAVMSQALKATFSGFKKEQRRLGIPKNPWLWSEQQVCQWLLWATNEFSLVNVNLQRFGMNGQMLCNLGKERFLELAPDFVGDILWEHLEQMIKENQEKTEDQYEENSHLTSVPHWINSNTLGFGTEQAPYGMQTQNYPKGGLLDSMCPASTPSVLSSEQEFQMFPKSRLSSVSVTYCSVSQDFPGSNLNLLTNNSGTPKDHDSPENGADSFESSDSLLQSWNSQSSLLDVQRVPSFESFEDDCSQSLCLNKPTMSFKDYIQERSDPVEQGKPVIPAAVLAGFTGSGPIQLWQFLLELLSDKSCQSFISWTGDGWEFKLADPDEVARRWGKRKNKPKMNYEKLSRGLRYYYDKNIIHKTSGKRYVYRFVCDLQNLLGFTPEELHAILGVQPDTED
The note with it: protein: recombinant; tags: N-terminal GST; dsDNA, one strand shown. In a few lines: as §1

The next test has as its target T9, SPDEF (Homo sapiens, UniProt O95238 1-335).
T9 sequence: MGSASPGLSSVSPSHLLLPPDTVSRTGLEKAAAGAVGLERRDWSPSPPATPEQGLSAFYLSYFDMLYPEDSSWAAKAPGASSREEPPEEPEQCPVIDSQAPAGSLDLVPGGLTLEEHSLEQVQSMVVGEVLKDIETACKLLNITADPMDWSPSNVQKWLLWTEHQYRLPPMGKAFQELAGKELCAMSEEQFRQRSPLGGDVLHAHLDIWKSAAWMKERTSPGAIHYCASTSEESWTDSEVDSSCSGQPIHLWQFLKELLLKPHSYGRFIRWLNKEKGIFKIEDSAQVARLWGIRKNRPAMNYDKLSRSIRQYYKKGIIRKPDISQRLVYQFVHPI
The note with it: protein: recombinant; tags: N-terminal GST; dsDNA, one strand shown. In a few lines:
as §1

The target of another test is T10, ETV7 (Homo sapiens, UniProt Q9Y603 1-341).
T10 sequence: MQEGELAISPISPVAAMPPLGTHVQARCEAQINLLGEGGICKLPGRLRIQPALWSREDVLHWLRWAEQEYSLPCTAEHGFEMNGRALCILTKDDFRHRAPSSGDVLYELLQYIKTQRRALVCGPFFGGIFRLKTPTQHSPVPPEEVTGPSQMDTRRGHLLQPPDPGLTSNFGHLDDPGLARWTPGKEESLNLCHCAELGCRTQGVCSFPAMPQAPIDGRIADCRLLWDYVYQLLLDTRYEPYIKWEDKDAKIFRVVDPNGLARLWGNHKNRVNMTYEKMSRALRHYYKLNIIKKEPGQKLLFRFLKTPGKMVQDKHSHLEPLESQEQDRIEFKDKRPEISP
The note with it: protein: recombinant; tags: N-terminal GST; dsDNA, one strand shown. In a few lines: as §1

The target of another test is T11, ELF5 (Homo sapiens, UniProt Q9UKW6-2 1-255).
T11 sequence: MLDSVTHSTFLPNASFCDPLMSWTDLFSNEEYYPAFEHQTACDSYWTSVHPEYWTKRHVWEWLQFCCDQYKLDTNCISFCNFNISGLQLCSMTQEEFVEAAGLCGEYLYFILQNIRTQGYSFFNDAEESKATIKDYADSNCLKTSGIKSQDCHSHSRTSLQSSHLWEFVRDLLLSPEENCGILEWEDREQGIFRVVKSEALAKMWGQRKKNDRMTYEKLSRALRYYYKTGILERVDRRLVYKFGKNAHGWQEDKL
The note with it: protein: recombinant; tags: N-terminal GST; dsDNA, one strand shown. In a few lines:
as §1

Another test concerns the target T12, ETV3 (Homo sapiens, UniProt P41162-2 1-143).
T12 sequence: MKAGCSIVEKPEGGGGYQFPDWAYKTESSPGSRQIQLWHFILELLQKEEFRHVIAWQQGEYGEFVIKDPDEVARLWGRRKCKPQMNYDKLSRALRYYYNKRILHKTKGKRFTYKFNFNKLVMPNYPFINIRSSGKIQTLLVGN
Conditions: protein: recombinant; tags: N-terminal GST; dsDNA, one strand shown. In a few lines:
as §1

For the next test, the target named is ETV6 (Homo sapiens, UniProt P41212 1-452). The note with it: protein: recombinant; tags: N-terminal GST; dsDNA, one strand shown. In short, it runs like this: as §1
Sequence of ETV6 (P41212 whole entry): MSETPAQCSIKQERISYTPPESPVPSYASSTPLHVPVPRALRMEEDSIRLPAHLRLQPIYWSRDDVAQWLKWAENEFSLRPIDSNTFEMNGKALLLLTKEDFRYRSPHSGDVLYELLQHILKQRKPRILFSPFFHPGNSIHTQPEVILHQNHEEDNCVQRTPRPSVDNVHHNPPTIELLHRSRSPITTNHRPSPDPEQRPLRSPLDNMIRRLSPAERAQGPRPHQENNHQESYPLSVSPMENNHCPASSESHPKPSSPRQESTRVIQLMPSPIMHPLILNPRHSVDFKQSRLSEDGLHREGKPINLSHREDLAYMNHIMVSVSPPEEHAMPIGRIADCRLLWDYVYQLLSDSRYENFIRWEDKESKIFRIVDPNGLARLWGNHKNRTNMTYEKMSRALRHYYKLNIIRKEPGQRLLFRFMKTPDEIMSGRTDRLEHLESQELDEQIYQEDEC

Sequence of ETV1 (P50549 whole entry): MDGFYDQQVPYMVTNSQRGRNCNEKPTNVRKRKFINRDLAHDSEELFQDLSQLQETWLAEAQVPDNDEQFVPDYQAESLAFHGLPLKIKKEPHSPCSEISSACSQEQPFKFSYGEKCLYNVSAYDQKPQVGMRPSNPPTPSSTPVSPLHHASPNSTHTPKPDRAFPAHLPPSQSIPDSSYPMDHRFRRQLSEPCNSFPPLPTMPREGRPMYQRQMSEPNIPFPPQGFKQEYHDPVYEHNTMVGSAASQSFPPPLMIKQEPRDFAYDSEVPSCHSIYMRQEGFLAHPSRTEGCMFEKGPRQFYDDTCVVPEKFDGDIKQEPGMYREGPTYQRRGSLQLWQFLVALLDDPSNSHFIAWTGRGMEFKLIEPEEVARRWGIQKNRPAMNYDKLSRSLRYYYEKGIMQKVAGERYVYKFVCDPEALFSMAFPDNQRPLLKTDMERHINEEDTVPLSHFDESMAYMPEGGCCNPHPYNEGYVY
Sequence of HSF1 (Q00613 whole entry): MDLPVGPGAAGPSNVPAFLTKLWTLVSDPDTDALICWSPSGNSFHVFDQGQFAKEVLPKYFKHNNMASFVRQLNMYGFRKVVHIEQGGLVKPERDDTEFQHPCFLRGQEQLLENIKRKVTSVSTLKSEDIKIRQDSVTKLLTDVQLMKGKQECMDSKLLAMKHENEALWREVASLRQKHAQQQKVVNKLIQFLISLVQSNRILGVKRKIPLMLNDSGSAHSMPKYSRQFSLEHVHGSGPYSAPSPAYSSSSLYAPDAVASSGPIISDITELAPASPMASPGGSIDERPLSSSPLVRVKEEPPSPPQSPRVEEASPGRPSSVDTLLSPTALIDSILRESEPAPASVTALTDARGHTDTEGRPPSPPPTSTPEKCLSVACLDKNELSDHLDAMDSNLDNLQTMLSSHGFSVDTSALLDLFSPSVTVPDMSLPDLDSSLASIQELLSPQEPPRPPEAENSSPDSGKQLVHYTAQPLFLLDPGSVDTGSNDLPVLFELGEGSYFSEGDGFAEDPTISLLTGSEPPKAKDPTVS
Sequence of ELF4 (Q99607 whole entry): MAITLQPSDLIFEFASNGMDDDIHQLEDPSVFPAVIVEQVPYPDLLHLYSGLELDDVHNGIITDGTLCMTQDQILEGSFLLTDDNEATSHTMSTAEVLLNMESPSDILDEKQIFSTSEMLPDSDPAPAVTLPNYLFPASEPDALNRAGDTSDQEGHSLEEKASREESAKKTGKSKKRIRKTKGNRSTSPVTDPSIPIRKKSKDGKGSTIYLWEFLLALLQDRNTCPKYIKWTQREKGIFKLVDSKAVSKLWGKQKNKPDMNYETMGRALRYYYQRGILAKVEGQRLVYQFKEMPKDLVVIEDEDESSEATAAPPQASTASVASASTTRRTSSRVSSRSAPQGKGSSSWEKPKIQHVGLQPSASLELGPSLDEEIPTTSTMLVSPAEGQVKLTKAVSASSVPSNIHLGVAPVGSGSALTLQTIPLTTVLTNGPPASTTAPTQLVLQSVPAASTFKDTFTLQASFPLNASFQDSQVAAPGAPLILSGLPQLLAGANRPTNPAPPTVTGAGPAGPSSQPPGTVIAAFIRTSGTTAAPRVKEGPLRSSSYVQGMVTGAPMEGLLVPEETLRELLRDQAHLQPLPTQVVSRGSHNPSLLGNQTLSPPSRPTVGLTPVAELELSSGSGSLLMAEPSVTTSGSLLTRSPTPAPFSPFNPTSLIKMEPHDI
Sequence of ETV5 (P41161 whole entry): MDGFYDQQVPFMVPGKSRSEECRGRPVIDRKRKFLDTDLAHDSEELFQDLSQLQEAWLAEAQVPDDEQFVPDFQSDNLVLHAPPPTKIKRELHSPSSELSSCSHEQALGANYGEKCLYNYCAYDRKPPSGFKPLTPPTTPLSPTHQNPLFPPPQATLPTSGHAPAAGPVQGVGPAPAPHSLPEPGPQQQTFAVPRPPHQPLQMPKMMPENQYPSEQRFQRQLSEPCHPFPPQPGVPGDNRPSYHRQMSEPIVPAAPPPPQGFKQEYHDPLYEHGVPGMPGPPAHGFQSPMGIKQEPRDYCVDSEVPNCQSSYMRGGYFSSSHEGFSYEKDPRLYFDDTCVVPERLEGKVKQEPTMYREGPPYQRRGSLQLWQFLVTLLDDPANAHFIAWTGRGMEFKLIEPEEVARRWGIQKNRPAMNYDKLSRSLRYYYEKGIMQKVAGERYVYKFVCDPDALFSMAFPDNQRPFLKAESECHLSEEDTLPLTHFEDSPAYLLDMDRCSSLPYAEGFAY
Sequence of CRX (O43186 whole entry): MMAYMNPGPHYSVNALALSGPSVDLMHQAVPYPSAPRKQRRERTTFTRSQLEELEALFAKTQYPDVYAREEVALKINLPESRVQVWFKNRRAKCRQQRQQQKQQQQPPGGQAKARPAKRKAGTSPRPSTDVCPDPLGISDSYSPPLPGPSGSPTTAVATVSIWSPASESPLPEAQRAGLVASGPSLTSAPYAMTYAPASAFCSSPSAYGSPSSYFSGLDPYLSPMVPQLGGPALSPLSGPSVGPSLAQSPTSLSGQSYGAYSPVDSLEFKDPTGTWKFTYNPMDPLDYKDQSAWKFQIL

With AACATT, the binding signal was 1.2 fold enrichment (6-mer frequency, TF over GST control) with FEV; 1.31 fold enrichment (6-mer frequency, TF over GST control) with ETV5; 1.99 fold enrichment (6-mer frequency, TF over GST control) with HSF1; 1.21 fold enrichment (6-mer frequency, TF over GST control) in the test with SPIC; 1.29 fold enrichment (6-mer frequency, TF over GST control) in the test with ELF4; 1.31 fold enrichment (6-mer frequency, TF over GST control) with ELK4. Also, the binding signal with ETV2 is 1.29 fold enrichment (6-mer frequency, TF over GST control); with ELF3, 1.33 fold enrichment (6-mer frequency, TF over GST control); in the test with CRX, 1.34 fold enrichment (6-mer frequency, TF over GST control); with ETV1, 1.29 fold enrichment (6-mer frequency, TF over GST control); in the test with ERF it was 1.33 fold enrichment (6-mer frequency, TF over GST control); with ETV3L, 1.34 fold enrichment (6-mer frequency, TF over GST control). Moreover, the binding signal with ETS2 was 1.29 fold enrichment (6-mer frequency, TF over GST control); in the test with SPDEF it was 1.16 fold enrichment (6-mer frequency, TF over GST control); in the test with ETV7, 1.36 fold enrichment (6-mer frequency, TF over GST control); with ELF5 it was 1.3 fold enrichment (6-mer frequency, TF over GST control); with ETV3, 1.32 fold enrichment (6-mer frequency, TF over GST control); in the test with ETV6, 1.39 fold enrichment (6-mer frequency, TF over GST control).
